Most compounds without a hit are left out; they make up all but 1.2% or so of the library.
TRb-SRC2 inh = qHTS for Inhibitors of the Interaction of Thyroid Hormone Receptor and Steroid Receptor Coregulator 2; Thyroid hormone receptor beta (Homo sapiens), P10828; TRbeta-SRC2 peptide binding, fluorescence polarization; receptor liganded with 1 µM T3; Potency, µM (doses to about 106 µM), most hits filed as inhibitors; 280,000 tested, 0.065% active; further: nearly all actives have a fitted effect of over 50% in size
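Fluorescence polarization of 20 nM Texas Red SRC2 peptide with 0.6 uM human TRb ligand-binding domain, in Tris buffer with 1uM T3 and 5% DMSO. Incubated 5 hr ambient; normalized to unbound and bound controls.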
GoLoco inh red = qHTS Assay for Inhibitors of RGS12 GoLoco Motif Activity (Red Fluorophore) | Guanine nucleotide-binding protein G(i) subunit alpha-1 (Homo sapiens), P63096 | Gai1:RGS12 GoLoco peptide FP, rhodamine, 10 min | Potency, µM (series often up to 61.6 µM), most hits filed as inhibitors | 230,000 tested, 0.44% active; active means well fitted inhibition curve with a large enough effect, not every such curve was filed as active; inactive means no such curve, though single readings can be large or run the other way; further: nearly all actives have a fitted effect of over 30% in size
TR SRC2 fluor cs = Total Fluorescence Counterscreen for Inhibitors of the Interaction of Thyroid Hormone Receptor and Steroid Receptor Coregulator 2. AID 1479, 2009. 280,000 tested, 0.29% active. TRb/SRC2 Texas Red total fluorescence interference. Potency, µM (titrated, usually from 106 µM); active means well fitted curve in either direction with a large enough effect; inconclusive means small, poorly fitted or top-dose-only effect
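Flags fluorescent or light-absorbing compounds by total fluorescence, S + 2P, at 555 nm excitation and 632 nm emission. Mixture: 20 nM Texas Red SRC2 peptide, 0.6 uM human TRb LBD, 1 uM T3, 5% DMSO; compound exposure 5 h at ambient temperature.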
VDR inh = Inhibitors of the vitamin D receptor (VDR): qHTS; Vitamin D3 receptor (Homo sapiens), P11473; VDR-SRC2-3 peptide fluorescence polarization, 2 h; Potency, µM, usual class: inhibitors; 400,000 tested, 0.93% active; AID 504847, 2011
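Compounds are added to VDR with labelled SRC2-3 coactivator peptide and held 2 h at room temperature. Inhibition of the VDR–peptide interaction is then read as a change in fluorescence polarization.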
GCN5L2 inh = qHTS Assay for Inhibitors of GCN5L2. GCN5L2 HAT assay, ThioGlo1 CoA-SH fluorescence. Potency, µM (series often up to 58.9 µM), actives largely listed as inhibitors. 390,000 tested, 0.21% active. AID 504327, 2011
Target sequence (Q92830 whole entry, looked up): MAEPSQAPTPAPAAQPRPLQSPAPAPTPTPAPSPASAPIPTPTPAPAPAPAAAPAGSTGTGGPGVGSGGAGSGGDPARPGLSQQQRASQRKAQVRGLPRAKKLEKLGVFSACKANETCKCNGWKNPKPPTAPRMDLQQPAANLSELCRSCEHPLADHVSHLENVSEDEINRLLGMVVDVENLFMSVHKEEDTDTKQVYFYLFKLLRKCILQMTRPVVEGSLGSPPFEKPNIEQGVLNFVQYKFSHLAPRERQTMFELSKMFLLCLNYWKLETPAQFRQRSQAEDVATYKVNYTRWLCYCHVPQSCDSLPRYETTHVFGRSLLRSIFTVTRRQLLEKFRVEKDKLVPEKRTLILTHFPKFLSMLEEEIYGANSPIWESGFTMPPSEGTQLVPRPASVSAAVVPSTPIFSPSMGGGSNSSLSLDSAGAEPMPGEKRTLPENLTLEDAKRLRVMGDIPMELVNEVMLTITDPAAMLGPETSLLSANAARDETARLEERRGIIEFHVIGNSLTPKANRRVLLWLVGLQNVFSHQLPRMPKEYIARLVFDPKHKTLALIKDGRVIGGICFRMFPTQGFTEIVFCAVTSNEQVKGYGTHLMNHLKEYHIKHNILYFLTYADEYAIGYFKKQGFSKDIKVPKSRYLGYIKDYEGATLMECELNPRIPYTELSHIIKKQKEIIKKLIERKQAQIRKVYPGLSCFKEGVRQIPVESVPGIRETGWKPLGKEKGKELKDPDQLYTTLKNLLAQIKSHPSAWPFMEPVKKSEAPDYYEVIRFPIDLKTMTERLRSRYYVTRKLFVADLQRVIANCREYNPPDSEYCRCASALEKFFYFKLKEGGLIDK
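Compounds, pin-transferred from DMSO stocks, meet 20nM GCN5L2 for 15 min before the reaction begins with H3(1-25) peptide (75uM) and acetyl-CoA (70uM). Thiol-reactive ThioGlo1 reports CoA release over 20 min at room temperature.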
Hits are given with their value; i = inactive; ? = inconclusive; nt = no result given; ! = a repeat was not active; [ ] = remark or other dose. Unless noted, the call rests on the fitted dose curve; in most records, active means well fitted curve in the direction sought with a large enough effect; inconclusive means small, poorly fitted or top-dose-only effect, or another doubt; inactive means no such curve, though single readings can be large; an effect the other way counts as inactive or inconclusive.

SMILES | TRb-SRC2 inh | GoLoco inh red | TR SRC2 fluor cs | VDR inh | GCN5L2 inh
COc1ccc(-n2nnnc2SCC(=O)c2ccc(O)c(O)c2)cc1 | i | i | i | i | i
CCCCC(=O)Nc1sc2c(c1C#N)CC(C)(C)OC2 | i | i | i | 79µM | i
O=C(CCCl)Nc1cccc2cccnc12 | nt | nt | nt | i | nt
COc1ccc(CNCc2ccc3c(c2)n(C)c(=O)n3C)cc1 | i | nt | i | i | i
CC1=C(/C=C/C(C)=C/C=C/C(C)=C\C(=O)O)C(C)(C)CCC1 | 22.4µM! | i | 28.2µM![fluorescent] | 50.1µM! | i
ClC(Cl)Cl | i | 16µM | i | i | i
NC(N)=N/N=C(\c1ccc(Cl)cc1)C1CC1 | nt | i[14.2 µM] | nt | nt | nt
c1ccc(CNc2ncnc3c2ncn3Cc2ccccc2)cc1 | nt | nt | nt | i | nt
COC(=O)C1=C[C@@H](C(=O)OC)[C@@H]2C3=C(C(=O)[C@@]2(C)NC(=O)c2ccccc2)[C@H](C)[C@@H]2C(=O)N(c4ccccc4)C(=O)[C@@H]2[C@@H]3C1 | i | nt | i | i | nt
COCOc1cc(OC)ccc1C(=O)/C=C/c1cccc(C(F)(F)F)c1 | i | i | i | 28µM | nt
COc1ccc2c(c1)Cc1sc(NC(=O)c3cccc(Cl)c3)nc1-2 | i | nt | i | i | i
CCCCC1(Br)C(=O)N(c2ccccc2)N(c2ccccc2)C1=O | nt | nt | nt | 70.8µM | i
Nc1ncnc2c([C@@H]3O[C@@H](CO)[C@H](O)[C@@H]3O)nsc12 | nt | i[14.2 µM] | nt | nt | nt
Nc1ccc2c(c1)OC1(CCCC1)O2 | i | i | i | 79.4µM | i
O=C(O)c1ccc(NNC(=S)Nc2cc(C(F)(F)F)ccc2Cl)cc1 | nt | nt | nt | 22µM | i
O=S(=O)(Nc1cc(Sc2ncn[nH]2)c(O)c2ccccc12)c1ccccc1 | ? | i | i | ? | 22.4µM
CCOc1cccc(NC(=O)c2sc3nc(-c4ccc(F)cc4)ccc3c2N)c1 | i | nt | i | ? | 35µM
CC(C)c1nnc(SCC(=O)NCCC2=CCCCC2)n1N | i | i | i | 89µM | i
CC(=O)C1=C(c2ccc(Cl)c(Cl)c2)N(C(C)=O)n2cnnc2S1 | i | nt | i | ? | i
NC(=O)NOC[C@@H]1NC(=O)NC1=O | nt | i[14.2 µM] | nt | nt | nt
CN(C)/C=C1\SC(=S)N(c2ccc(F)cc2)C1=O | i | i | i | i | i
S=c1[nH]c(=S)c2[nH]cnc2[nH]1 | nt | nt | nt | i | nt
CCN(CC)C(=O)c1cc([N+](=O)[O-])cc2c1-c1ccc([N+](=O)[O-])cc1C2=C(C#N)C#N | i | i | i | 25µM | ?
O=C(C=Cc1ccccn1)c1ccccc1 | nt | nt | nt | 20µM | nt
O=C(COc1ccc2c(c1)oc(=O)c1ccccc12)N[C@@H](Cc1c[nH]c2ccccc12)C(=O)O | nt | nt | nt | i | 25µM
SMILES | TRb-SRC2 inh | GoLoco inh red | TR SRC2 fluor cs | VDR inh | GCN5L2 inh
CCCCCCCCC/C=C/CC1CC(=O)OC1=O (configuration not stated) | i | i | i | nt | nt
O=S(=O)(c1cnc2ccccc2c1)N1CCN(c2nc(-c3cccs3)nc3ccccc23)CC1 | nt | nt | nt | i | nt
O=C(O)c1ccccc1C(=O)Nc1cc2c(cc1Br)-c1ccccc1C2=O | nt | i[14.2 µM] | nt | nt | nt
O=C(/C=C/c1cccc([N+](=O)[O-])c1)Nc1cc(C(=O)O)cc(C(=O)O)c1 | i | i | i | 35µM | i
C#CCCCO/N=C1/C[C@@H](O)[C@@H](O)[C@@H]2[C@@H]3C(=O)N(C4CCCCC4)C(=O)[C@H]3CC[C@H]12 | i[11.2 µM] | nt | i[11.2 µM] | nt | nt
N#C/C(=N\Nc1ccc(S(=O)(=O)N2CCOCC2)cc1)C(N)=S | i | i | i | i | i
Cc1ccc(C(=O)CSc2nc3cc(S(=O)(=O)N4CCOCC4)ccc3o2)cc1 | i | i | i | i | i
CCC(=O)NC1=C(NC(C)c2ccccc2)C(=O)c2ccccc2C1=O (configuration not stated) | i | i | i | i | i
Nn1c(SCC(=O)NCCC2=CCCCC2)nnc1-c1cccnc1 | nt | nt | nt | i | i
O=C(C=Cc1ccccn1)c1ccccc1O | nt | nt | nt | 56.2µM | nt
N#Cc1cccc(CS(=O)(=O)c2nnnn2C2CCCCC2)c1 | i | i | i | ? | nt
CCOc1ccccc1-n1c(N)c(C(N)=O)sc1=S | i | i | i | i | i
O=C(NC1CCCCC1)c1cnn2c1NC(=C1CC1)C=C2C(F)F | nt | nt | nt | i | nt
CCOc1ccc2c(c1)nc(SCC(=O)c1ccc(Br)s1)n2C | i | i | i | 89µM | i
Cc1ccc(NC(=S)NNc2ccc([N+](=O)[O-])cc2S(=O)(=O)Nc2ccccc2C(=O)O)cc1C | i | i | i | 39.8µM | ?
COc1cc(/C=C2/SC(=O)N(Cc3ccccc3Cl)C2=O)ccc1OCc1ccncc1 | i | i | i | 89µM | i
CCOC(=O)c1c(NC(=O)/C=C/c2ccc(OC)c(OC)c2)sc(C(C)=O)c1C | i | nt | 562µM[quencher] | ? | i
O=C1CCCC(=O)C1CS(=O)(=O)c1ccccc1 | i | i | i | 40µM | i
O=C(NCCN1CCN(c2ccccc2)CC1)C1CCN(S(=O)(=O)c2cccc3nonc23)CC1 | i | i | i | i | 1.8µM
COc1ccc(C(=O)N/C(N)=N/c2nc3ccccc3o2)cc1 | i | i | i | i | i
CCN(CC)c1cc2c(cc1F)c(=O)c(S(=O)(=O)c1ccc(OC)cc1)cn2Cc1ccccc1 | i | nt | 112µM[quencher] | i | i
CC[C@H](C)[C@H](N)C(=O)N[C@H]1CCC(=O)NCC(C(=O)N[C@@H](Cc2ccc(O)cc2)C(=O)N[C@@H](CCCNC(=N)N)C(=O)N[C@@H](CC(C)C)C(=O)N[C@@H](CCCNC(=N)N)C(=O)N[C@@H](Cc2ccc(O)cc2)C(N)=O)NC(=O)[C@@H]2CCCN2C(=O)[C@@H](NC(=O)[C@@H](N)[C@@H](C)CC)CCC(=O)NCC(C(=O)N[C@@H](Cc2ccc(O)cc2)C(=O)N[C@@H](CCCNC(=N)N)C(=O)N[C@@H](CC(C)C)C(=O)N[C@@H](CCCNC(=N)N)C(=O)N[C@@H](Cc2ccc(O)cc2)C(N)=O)NC(=O)[C@@H]2CCCN2C1=O (some centres not stated) | i | nt | i | i | i
CC(C)NC(=O)COc1ncnc2sccc12 | i | i | i | i | 32µM

Bioassay records (PubChem BioAssay)
